According to PubChem BioAssay AID1159580 (chemical genetic matrix, 2015):
Screen size: about 5,500 compounds; about 2,000 (36%) were called active. Roughly 18% stayed inconclusive and do not appear here. Cut-off read from the data, not from the text of the source: active = normalized growth mostly below about 0.91 (no sharp cut-off); inconclusive = no clear call, values can overlap the other calls; inactive = mostly above about 0.92. The list shows a part of the results.

Test: chemical genetic growth profiling, strain panel (AID 1159580);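 note: tested at 20 µM; growth read once vehicle control cultures reached saturation at 30 °C; 1 = growth at the plate median or of vehicle wells; lower values mean less growth of the strain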
Settings: growth OD

Measured: normalized growth

CCc1ccc(CCOc2ccc(CC3SC(=O)NC3=O)cc2)nc1 (configuration not stated)
inactive: S. cerevisiae deletion strains, locus YJR075W, strain HOC1, stronger effect = lower value 0.997 | S. cerevisiae deletion strains, locus YKL009W, strain mrt4, stronger effect = lower value 1.01 | S. cerevisiae deletion strains, locus YKL068W, stronger effect = lower value 0.991 | S. cerevisiae deletion strains, locus YKL085W, strain MDH1 (second series), stronger effect = lower value 0.991 | S. cerevisiae deletion strains, locus YKL085W, strain MDH1, stronger effect = lower value 0.991 | S. cerevisiae deletion strains, locus YKL160W, strain elf1, stronger effect = lower value 1.02 | S. cerevisiae deletion strains, locus YKL190W, strain CNB1, stronger effect = lower value 1.02 | S. cerevisiae deletion strains, locus YKR001C, strain vps1, stronger effect = lower value 0.977 | S. cerevisiae deletion strains, locus YKR026C, strain gcn3, stronger effect = lower value 1.01 | S. cerevisiae deletion strains, locus YKR091W, strain srl3, stronger effect = lower value 0.999 | S. cerevisiae deletion strains, locus YLL001W, strain dnm1, stronger effect = lower value 1 | S. cerevisiae deletion strains, locus YLL026W, stronger effect = lower value 1.02 | S. cerevisiae deletion strains, locus YLL041C, strain sdh2, stronger effect = lower value 1.01 | S. cerevisiae deletion strains, locus YLR027C, strain aat2, stronger effect = lower value 1.01 | S. cerevisiae deletion strains, locus YLR039C, strain RIC1, stronger effect = lower value 0.914 | S. cerevisiae deletion strains, locus YLR058C, strain SHM2, stronger effect = lower value 1.01 | S. cerevisiae deletion strains, locus YLR102C, strain apc9, stronger effect = lower value 0.988 | S. cerevisiae deletion strains, locus YLR113W, strain HOG1, stronger effect = lower value 1.01 | S. cerevisiae deletion strains, locus YLR221C, strain rsa3, stronger effect = lower value 1.01 | S. cerevisiae deletion strains, locus YLR258W, strain gsy2, stronger effect = lower value 1.02 | S. cerevisiae deletion strains, locus YLR262C, strain YPT6 (second series), stronger effect = lower value 0.99 | S. cerevisiae deletion strains, locus YLR262C, strain YPT6, stronger effect = lower value 0.88 | S. cerevisiae deletion strains, locus YLR268W, strain sec22, stronger effect = lower value 0.993 | S. cerevisiae deletion strains, locus YLR320W, strain mms22, stronger effect = lower value 1.01 | S. cerevisiae deletion strains, locus YLR330W, strain CHS5, stronger effect = lower value 1.01 | S. cerevisiae deletion strains, locus YLR342W, strain FKS1 (second series), stronger effect = lower value 0.985 | S. cerevisiae deletion strains, locus YLR342W, strain FKS1, stronger effect = lower value 1.02 | S. cerevisiae deletion strains, locus YLR357W, strain rsc2, stronger effect = lower value 1.03 | S. cerevisiae deletion strains, locus YLR370C, strain arc18, stronger effect = lower value 1.01 | S. cerevisiae deletion strains, locus YLR371W, strain rom2, stronger effect = lower value 0.989 | S. cerevisiae deletion strains, locus YLR384C, strain iki3, stronger effect = lower value 1.01 | S. cerevisiae deletion strains, locus YLR418C, strain cdc73, stronger effect = lower value 0.969 | S. cerevisiae deletion strains, locus YML016C, strain PPZ1, stronger effect = lower value 0.997 | S. cerevisiae deletion strains, locus YML032C, strain rad52, stronger effect = lower value 0.998 | S. cerevisiae deletion strains, locus YML120C, strain ndi1, stronger effect = lower value 1.02 | S. cerevisiae deletion strains, locus YML124C, strain tub3, stronger effect = lower value 0.992 | S. cerevisiae deletion strains, locus YMR058W, strain fet3, stronger effect = lower value 1.01 | S. cerevisiae deletion strains, locus YMR078C, strain ctf18, stronger effect = lower value 0.985 | S. cerevisiae deletion strains, locus YMR125W, strain sto1, stronger effect = lower value 1.02 | S. cerevisiae deletion strains, locus YMR129W, stronger effect = lower value 1 | S. cerevisiae deletion strains, locus YMR205C, strain PFK2, stronger effect = lower value 0.997 | S. cerevisiae deletion strains, locus YMR223W, strain ubp8, stronger effect = lower value 0.995 | S. cerevisiae deletion strains, locus YMR231W, strain pep5, stronger effect = lower value 0.995 | S. cerevisiae deletion strains, locus YMR263W, strain SAP30, stronger effect = lower value 1.04 | S. cerevisiae deletion strains, locus YMR307W, strain GAS1, stronger effect = lower value 0.938 | S. cerevisiae deletion strains, locus YNL067W, strain RPL9B, stronger effect = lower value 1.06 | S. cerevisiae deletion strains, locus YNL071W, strain lat1, stronger effect = lower value 1.01 | S. cerevisiae deletion strains, locus YNL128W, strain TEP1, stronger effect = lower value 1.04 | S. cerevisiae deletion strains, locus YNL153C, strain GIM3, stronger effect = lower value 1 | S. cerevisiae deletion strains, locus YNL183C, strain NPR1, stronger effect = lower value 0.963 | S. cerevisiae deletion strains, locus YNL209W, strain ssb2, stronger effect = lower value 0.997 | S. cerevisiae deletion strains, locus YNL233W, strain BNI4, stronger effect = lower value 1.01 | S. cerevisiae deletion strains, locus YNL248C, strain rpa49, stronger effect = lower value 1.02 | S. cerevisiae deletion strains, locus YNL250W, strain rad50, stronger effect = lower value 0.995 | S. cerevisiae deletion strains, locus YNL271C, strain bni1, stronger effect = lower value 1 | S. cerevisiae deletion strains, locus YNL298W, strain CLA4, stronger effect = lower value 0.997 | S. cerevisiae deletion strains, locus YNL307C, strain MCK1, stronger effect = lower value 0.994 | S. cerevisiae deletion strains, locus YNL322C, strain KRE1 (second series), stronger effect = lower value 1.02 | S. cerevisiae deletion strains, locus YNL322C, strain KRE1, stronger effect = lower value 0.994 | S. cerevisiae deletion strains, locus YNR049C, strain mso1, stronger effect = lower value 1.01 | S. cerevisiae deletion strains, locus YNR052C, strain pop2, stronger effect = lower value 1.01 | S. cerevisiae deletion strains, locus YOL006C, strain TOP1, stronger effect = lower value 1 | S. cerevisiae deletion strains, locus YOL012C, strain htz1 1.21 | S. cerevisiae deletion strains, locus YOL147C, strain pex11, stronger effect = lower value 0.996 | S. cerevisiae deletion strains, locus YOR001W, strain rrp6, stronger effect = lower value 1.01 | S. cerevisiae deletion strains, locus YOR061W, strain CKA2, stronger effect = lower value 0.999 | S. cerevisiae deletion strains, locus YOR069W, strain VPS5, stronger effect = lower value 1 | S. cerevisiae deletion strains, locus YOR070C, strain gyp1, stronger effect = lower value 1.01 | S. cerevisiae deletion strains, locus YOR080W, strain dia2, stronger effect = lower value 1.01 | S. cerevisiae deletion strains, locus YOR083W, strain WHI5, stronger effect = lower value 1 | S. cerevisiae deletion strains, locus YOR106W, strain vam3, stronger effect = lower value 1.02 | S. cerevisiae deletion strains, locus YOR136W, strain idh2, stronger effect = lower value 1 | S. cerevisiae deletion strains, locus YOR144C, strain elg1, stronger effect = lower value 0.993 | S. cerevisiae deletion strains, locus YOR184W, strain ser1, stronger effect = lower value 0.971 | S. cerevisiae deletion strains, locus YOR231W, strain MKK1, stronger effect = lower value 0.98 | S. cerevisiae deletion strains, locus YOR265W, strain rbl2, stronger effect = lower value 1.01 | S. cerevisiae deletion strains, locus YOR270C, strain vph1, stronger effect = lower value 1.04 | S. cerevisiae deletion strains, locus YOR290C, strain snf2, stronger effect = lower value 1 | S. cerevisiae deletion strains, locus YOR316C, strain cot1, stronger effect = lower value 0.997 | S. cerevisiae deletion strains, locus YPL051W, strain arl3, stronger effect = lower value 1.01 | S. cerevisiae deletion strains, locus YPL055C, strain LGE1, stronger effect = lower value 1.02 | S. cerevisiae deletion strains, locus YPL078C, strain atp4, stronger effect = lower value 1.01 | S. cerevisiae deletion strains, locus YPL106C, strain sse1, stronger effect = lower value 1.02 | S. cerevisiae deletion strains, locus YPL240C, strain hsp82, stronger effect = lower value 1.02 | S. cerevisiae deletion strains, locus YPL241C, strain CIN2, stronger effect = lower value 1 | S. cerevisiae deletion strains, locus YPL256C, strain CLN2, stronger effect = lower value 0.936 | S. cerevisiae deletion strains, locus YPR119W, strain clb2, stronger effect = lower value 0.989 | S. cerevisiae deletion strains, locus YPR141C, strain kar3, stronger effect = lower value 0.994 | S. cerevisiae deletion strains, locus YPR163C, strain tif3, stronger effect = lower value 0.999 | S. cerevisiae deletion strains, locus YPR167C, strain met16, stronger effect = lower value 0.996 | S. cerevisiae deletion strains, strain wtn01, stronger effect = lower value 0.99 | S. cerevisiae strains, strain wild type, stronger effect = lower value 1.01
